The target in experiment [1] is Inward rectifier potassium channel 2 (Mus musculus) (UniProt P35561). The experiment in a line: mouse Kir2.1 channel blockers, retest, confirmation, cell-based, FluxOR thallium flux, duplicate (AID 2032;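 active means Primary-screen hit whose thallium flux fell at least 3 control SD below untreated wells in both duplicates, with normal baseline fluorescence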). Conditions: Kir2.1-expressing cells, FluxOR thallium flux fluorescence, at 10 µM; stronger effect = lower value.
Experiment [2] can be described thus: nonspecific thallium flux effects in parental HEK293 cells, confirmation, counter-screen for Kir2.1 inhibitor project, cell-based, FluxOR thallium flux, duplicate, single concentration (AID 2105).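 On FluxOR signal as % of negative control (100 = no effect): percent is based on the flux ratio of peak minus minimum fluorescence over baseline F0.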 Conditions: FluxOR thallium flux fluorescence, at 10 µM; 0% = unstimulated blank wells.
A short description of experiment [3]: nonspecific thallium flux increase in parental CHO-K1, confirmation, counter-screen for KCNQ2 potentiator project, cell-based, FluxOR thallium flux, duplicate (AID 2282;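 active means signal rise of at least 3 SD above the untreated control mean, in both duplicate wells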;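 further: counter screen of KCNQ2 potentiator hits so any rise reflects channel-independent effects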). Conditions: parental CHO-K1 cells, FluxOR thallium flux fluorescence; at 10 µM; stronger effect = higher value; zero = vehicle mean+3SD, 100% = vehicle-minus-blank window.
Experiment [4] deals with Potassium voltage-gated channel subfamily KQT member 1 (Homo sapiens) (UniProt P51787). The experiment in a line: human KCNQ1 channel potentiation off-target, confirmation, selectivity assay for KCNQ2 potentiator project, cell-based, CHO, FluxOR thallium flux (AID 2283;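 active means fluorescence ratio rise of at least 3 SD of vehicle wells above their mean, in both replicate wells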;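 further: 0% = vehicle mean plus 3 SD and 100% = vehicle minus unstimulated blank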). Conditions: CHO KCNQ1 stable, FluxOR thallium flux fluorescence; at 10 µM; stronger effect = higher value; beyond 3SD, as % of vehicle-control signal.

The target in experiment [5] is Potassium voltage-gated channel subfamily KQT member 2 (Rattus norvegicus) (UniProt O88943). The experiment can be described thus: rat KCNQ2 channel potentiators, confirmation, cell-based, CHO, FluxOR thallium flux, duplicate (AID 2287;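 active means fluorescence ratio rising 3 SD or more over the vehicle control mean in both replicates, plus primary screen hit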;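 further: peak minus minimum thallium fluorescence divided by baseline after K/Tl stimulus; 0% = vehicle mean plus 3 SD and 100% = vehicle minus unstimulated blank difference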). The settings on record: CHO-KCNQ2 cells, FluxOR thallium flux fluorescence; at 10 µM; stronger effect = higher value.
Experiment [6] has as its target Inward rectifier potassium channel 2 (Mus musculus) (UniProt P35561). The experiment in a line: PubChem AID 2345.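 Further: 0% = vehicle mean plus 3 SD and 100% = vehicle minus no-stimulus blank window.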 Conditions: HEK293 Kir2.1, FluxOR thallium flux fluorescence; at 10 µM; stronger effect = higher value.

Some of the results follow. Unmarked numbers belong to inactive results. The source made the active and inactive calls.

Inward rectifier potassium channel 2 (Mus musculus), sequence (P35561 whole entry, looked up): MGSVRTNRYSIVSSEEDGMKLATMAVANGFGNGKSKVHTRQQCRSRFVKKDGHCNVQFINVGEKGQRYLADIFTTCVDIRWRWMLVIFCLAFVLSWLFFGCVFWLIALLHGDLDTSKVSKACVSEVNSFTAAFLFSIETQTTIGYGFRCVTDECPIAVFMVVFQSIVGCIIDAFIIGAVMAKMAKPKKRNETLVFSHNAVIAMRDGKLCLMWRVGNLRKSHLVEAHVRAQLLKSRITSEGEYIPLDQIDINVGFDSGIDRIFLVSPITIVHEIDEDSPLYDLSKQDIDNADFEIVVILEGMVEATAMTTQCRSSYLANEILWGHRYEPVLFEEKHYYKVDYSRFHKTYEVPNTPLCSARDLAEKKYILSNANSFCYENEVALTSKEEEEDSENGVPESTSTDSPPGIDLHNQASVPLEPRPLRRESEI
Potassium voltage-gated channel subfamily KQT member 2 (Rattus norvegicus), sequence (O88943 whole entry, looked up): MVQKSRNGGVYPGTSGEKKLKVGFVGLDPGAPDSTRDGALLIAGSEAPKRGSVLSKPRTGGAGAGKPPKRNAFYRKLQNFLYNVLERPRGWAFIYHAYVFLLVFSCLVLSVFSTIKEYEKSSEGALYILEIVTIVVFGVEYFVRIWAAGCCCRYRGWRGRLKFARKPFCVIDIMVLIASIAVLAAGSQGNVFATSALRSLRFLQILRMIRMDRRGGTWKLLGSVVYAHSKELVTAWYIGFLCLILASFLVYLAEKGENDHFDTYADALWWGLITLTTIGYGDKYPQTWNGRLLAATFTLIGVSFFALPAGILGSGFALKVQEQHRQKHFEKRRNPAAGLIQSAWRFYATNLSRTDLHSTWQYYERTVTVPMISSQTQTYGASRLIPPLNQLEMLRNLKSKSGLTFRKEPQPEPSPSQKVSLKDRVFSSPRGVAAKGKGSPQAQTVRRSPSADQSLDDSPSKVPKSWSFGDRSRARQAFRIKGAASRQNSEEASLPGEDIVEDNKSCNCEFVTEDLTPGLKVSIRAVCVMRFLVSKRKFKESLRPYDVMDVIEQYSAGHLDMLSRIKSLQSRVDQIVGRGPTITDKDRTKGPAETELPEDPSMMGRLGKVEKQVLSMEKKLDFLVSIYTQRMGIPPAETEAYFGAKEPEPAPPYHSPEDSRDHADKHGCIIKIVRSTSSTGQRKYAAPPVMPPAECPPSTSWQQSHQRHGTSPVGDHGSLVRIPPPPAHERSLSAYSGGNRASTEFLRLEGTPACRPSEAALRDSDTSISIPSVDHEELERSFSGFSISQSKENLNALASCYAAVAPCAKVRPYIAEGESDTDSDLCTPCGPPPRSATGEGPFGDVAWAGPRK
Potassium voltage-gated channel subfamily KQT member 1 (Homo sapiens), sequence (P51787 whole entry, looked up): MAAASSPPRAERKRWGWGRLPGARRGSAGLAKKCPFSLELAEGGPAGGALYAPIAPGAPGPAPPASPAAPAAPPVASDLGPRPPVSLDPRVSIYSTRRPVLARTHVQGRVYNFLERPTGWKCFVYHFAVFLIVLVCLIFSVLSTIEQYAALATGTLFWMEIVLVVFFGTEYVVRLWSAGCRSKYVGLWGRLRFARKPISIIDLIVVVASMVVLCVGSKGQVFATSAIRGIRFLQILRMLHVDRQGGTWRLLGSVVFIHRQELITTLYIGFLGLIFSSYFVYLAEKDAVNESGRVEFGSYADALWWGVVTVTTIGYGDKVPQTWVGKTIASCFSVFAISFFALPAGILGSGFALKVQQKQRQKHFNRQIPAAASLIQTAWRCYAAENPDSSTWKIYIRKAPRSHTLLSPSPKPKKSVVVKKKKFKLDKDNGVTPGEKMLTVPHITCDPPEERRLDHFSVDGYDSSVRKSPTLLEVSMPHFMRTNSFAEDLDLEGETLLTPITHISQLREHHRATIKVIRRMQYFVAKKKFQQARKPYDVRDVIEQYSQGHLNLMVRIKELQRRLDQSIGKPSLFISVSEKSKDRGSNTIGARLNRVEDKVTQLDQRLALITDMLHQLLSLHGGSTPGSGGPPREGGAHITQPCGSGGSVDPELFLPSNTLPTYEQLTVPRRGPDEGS

For `CN(Cc1ccccc1)C(=O)CCc1ccccc1`, the molecule was called inactive in experiment [1] and in experiment [2].
For the molecule `CCCCCCCCn1c2c(c(=N)c3c1CCC3)CCCC2`, the Tl flux remaining, % of negative control (stronger effect = lower value) in experiment [1] is 10% (active). For the same molecule, the outcome in experiment [2] was inactive.
In the case of `CC1COc2ccccc2N1S(=O)(=O)c1ccccc1` (centres undefined), the Tl flux remaining, % of negative control (stronger effect = lower value) in experiment [1] is 60% (active). The outcome in experiment [2] was inactive.
Regarding `Cc1ccc(-c2nn(-c3ccccc3)cc2/C=C2\SC(=S)N(CCCCCC(=O)O)C2=O)o1`, the molecule was classed as inactive in experiment [1]. Further, the FluxOR signal as % of negative control (100 = no effect) in experiment [2] was 75% (active).
Turning to `COc1cc(/C=N/O)cc(Br)c1OS(=O)(=O)c1ccc(C)cc1`, in experiment [1], the Tl flux remaining, % of negative control (stronger effect = lower value) is 57.5% (active). Also, the outcome in experiment [2] was inactive.
On to `COc1cc(CNCc2ccc(OC)c3ccccc23)cc(OC)c1OC`, for which the Tl flux remaining, % of negative control (stronger effect = lower value) in experiment [1] is 51% (active). Also, the result in experiment [2] was inactive.
In the case of `Clc1c(OCCCn2ccnc2)ccc2ccccc12`, the call in experiment [1] and in experiment [2] was inactive.
For the molecule `OCCNCc1cccc(OCc2ccccc2Cl)c1`, in experiment [1], the Tl flux remaining, % of negative control (stronger effect = lower value) was 62% (active). Also, the result in experiment [2] was inactive.
The corresponding values for `COc1ccc(CN2CCC(c3nc4ccc(Cl)cc4[nH]3)CC2)cc1` are 30% (active) and “inactive”.
The corresponding values for `C(=C\c1ccccc1)/CSc1nnc(-c2cccnc2)n1Cc1ccco1` are 37% (active) and “inactive”.
With `O=C(Nc1ccccc1Cl)/C(Cl)=C(\Cl)S(=O)c1ccccc1` (centres undefined), the Tl flux remaining, % of negative control (stronger effect = lower value) in experiment [1] is 60.5% (active). Further, in experiment [2], the FluxOR signal as % of negative control (100 = no effect) was 57.5% (active).
For `O=C(Cc1c[nH]c2ccccc12)OCCOC(=O)Cc1c[nH]c2ccccc12`, the Tl flux remaining, % of negative control (stronger effect = lower value) in experiment [1] was 48.5% (active). In addition, the outcome in experiment [2] was inactive.
Turning to `COc1cccc(CN(C)CC2CCCN(CCc3ccc(Cl)cc3)C2)c1OC` (centres undefined), in experiment [1], the Tl flux remaining, % of negative control (stronger effect = lower value) is 49% (active). Moreover, the outcome in experiment [2] was inactive.
The corresponding values for `c1ccc(CSc2nnc(-c3ccco3)n2Cc2ccccc2)cc1` are 54% (active) and “inactive”.
Consider `NC(N)=Nc1nc(-c2ccccc2)c2cc(Cl)ccc2n1`, for which the call in experiment [1] and in experiment [2] was inactive.
As for `CCCCCCCCCCOC(=O)Cn1c(COc2cccc(OC)c2)[n+](C)c2ccccc21`, the call in experiment [1] and in experiment [2] was inactive.
Turning to `COc1ccc(F)c(-c2nc(CN3CCC(c4ccccc4)CC3)c(C)o2)c1`, the Tl flux remaining, % of negative control (stronger effect = lower value) in experiment [1] was 45.5% (active). Moreover, in experiment [2], the result was inactive.
Turning to `COc1cccc(CNCCc2c[nH]c3ccccc23)c1OCc1ccccc1F`, in experiment [1], the Tl flux remaining, % of negative control (stronger effect = lower value) is 23.5% (active). Besides, the result in experiment [2] was inactive.
For the molecule `COc1ccc(Nc2ncnc3sc(C)cc23)cc1`, the outcome in experiment [1] and in experiment [2] was inactive.
Take `COc1ccccc1CCNS(=O)(=O)c1cc2c3c(c1)C(C)C(=O)N3CCC2` (centres undefined): in experiment [1], the Tl flux remaining, % of negative control (stronger effect = lower value) is 62% (active). In experiment [2], the result was inactive.
On to `CN(Cc1ccccc1)CC(O)COc1ccc(CNCc2cc3ccccc3s2)cc1` (centres undefined), for which the Tl flux remaining, % of negative control (stronger effect = lower value) in experiment [1] was 33.5% (active). Moreover, in experiment [2], the FluxOR signal as % of negative control (100 = no effect) is 74.5% (active).
For the molecule `CCCCCCCCCCOC(=O)Cn1c(COc2ccc(C)cc2)[n+](C)c2ccccc21`, the molecule was called inactive in experiment [1] and in experiment [2].
Regarding `O=C(CCl)N(Cc1cccc([N+](=O)[O-])c1)c1cccc(Cl)c1`, the call in experiment [1] and in experiment [2] was inactive.
`CCN(CC)CCC(c1ccc2c(c1)OCO2)c1c(OC)cc(OC)c2c(-c3ccccc3)cc(=O)oc12` (centres undefined): the Tl flux remaining, % of negative control (stronger effect = lower value) in experiment [1] is 65.5% (active). Further, in experiment [2], the result was inactive.
The corresponding values for `Cc1cc(C)c(C)c(S(=O)(=O)Nc2ccc(O)cc2)c1C` are 65.5% (active) and “inactive”.
The corresponding values for `CCC(Cc1ccccc1)NS(=O)(=O)c1ccc2c(c1)NC(=O)CS2` (centres undefined) are 62% (active) and “inactive”.
In the case of `CCCOc1ccc(C(=O)C(CCC(CNCC)C(=O)c2ccc(OCCC)cc2)CNCC)cc1` (centres undefined), the Tl flux remaining, % of negative control (stronger effect = lower value) in experiment [1] was 48% (active). Further, in experiment [2], the outcome was inactive.
Turning to `CSc1c(SCc2ccccc2)cnn(Cc2ccccc2)c1=O`, the outcome in experiment [1] and in experiment [2] was inactive.
Consider `CCCCOC(=O)Cn1c(=O)n(CC(=O)OCCCC)c2cc(C)ccc21`, for which the outcome in experiment [1] and in experiment [2] was inactive.
Take `CC12CN(Cc3ccccc3)CC(C)(CN(Cc3ccccc3)C1)C2=NO`: the Tl flux remaining, % of negative control (stronger effect = lower value) in experiment [1] was 54.5% (active). The outcome in experiment [2] was inactive.
`C=CCNC(=S)/N=c1/ccccn1Cc1ccccc1`: in experiment [1], the Tl flux remaining, % of negative control (stronger effect = lower value) was 64% (active). Further, the result in experiment [2] was inactive.
Consider `COc1ccccc1-c1n[nH]c2c1[C@H](C)CC[C@H]2C(C)C`, for which the molecule was called inactive in experiment [1] and in experiment [2].
Turning to `CC(C)(C)c1cc2cccnc2n1Cc1cccc(F)c1`, the Tl flux remaining, % of negative control (stronger effect = lower value) in experiment [1] was 72% (active). For the same molecule, the outcome in experiment [2] was inactive.
Turning to `CC1CN(C(=O)CCC(=O)NCCCN2CCC(Cc3ccccc3)CC2)c2cc(Cl)ccc2O1` (centres undefined), the Tl flux remaining, % of negative control (stronger effect = lower value) in experiment [1] was 35.5% (active). For the same molecule, the result in experiment [2] was inactive.
The corresponding values for `COc1ccc(CCC(C)N2CCc3ccccc3C2)cc1` (centres undefined) are 25.5% (active) and “inactive”.
For the molecule `Cn1c(SCC(=O)N2CCCc3ccccc32)nc2ccccc2c1=O`, in experiment [1], the Tl flux remaining, % of negative control (stronger effect = lower value) is 71.5% (active). Moreover, the FluxOR signal as % of negative control (100 = no effect) in experiment [2] is 66.5% (active).
Turning to `CC(C)(c1ccccc1)c1ccc(OCCN2CCCC2)cc1`, the Tl flux remaining, % of negative control (stronger effect = lower value) in experiment [1] was 44% (active). In experiment [2], the result was inactive.
`COc1ccc2c(c1)C=CC1(O2)N(CCO)c2ccccc2C1(C)C` (centres undefined): the molecule was classed as inactive in experiment [1]. Further, in experiment [2], the FluxOR signal as % of negative control (100 = no effect) is 53.5% (active).
In the case of `CCn1cc(CCC(=O)NCc2ccc(F)cc2)c2ccccc21`, the Tl flux remaining, % of negative control (stronger effect = lower value) in experiment [1] was 56.5% (active). Besides, in experiment [2], the result was inactive.
For the molecule `CCc1ccccc1NC(=O)[C@@H]1CCC(=O)N1C1OC(=O)c2c1ccc(OC)c2OC` (some centres undefined), the call in experiment [1] and in experiment [2] was inactive. Also, the activity increase over 3SD of controls in experiment [3] is 82.8% (active). The activation over 3SD threshold in experiment [4] is 55% (active). Besides, the potentiation, less the hit threshold in experiment [5] was -19.6%. Also, the activity over 3SD threshold in experiment [6] is -22%.

Values taken from PubChem BioAssay.
